In PubChem BioAssay (NCI) one finds growth data, which are given here for eight compounds.

Some test systems named below: HCT-15 colon; HT29 colon; SNB-19 CNS; U251 CNS; PC-3 prostate; SK-MEL-5 melanoma; UACC-62 melanoma; LOX IMVI melanoma; SK-MEL-28 melanoma; SK-MEL-2 melanoma; EKVX NSCLC; SN12C renal; UO-31 renal; TK-10 renal; ACHN renal; CAKI-1 renal; A498 renal; CCRF-CEM leukemia; MOLT-4 leukemia.
Experiment in all cases: NCI-60 one-dose screen, 48 h (100 = growth as untreated, 0 = no growth, -100 = all killed)
Settings in all cases: 10 µM unless noted

Compounds without any hit were thinned out: in the full panel of roughly 83,000, 20% have a hit.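 Growth was measured after 48 h exposure to one concentration of compound in 96-well plates. Values under 10 count as active.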 A number with no mark means an inactive call. The source made the active and inactive calls.

With `COc1ccc(Nc2nn3c(C)cc(C)nc3c2C(=O)Nc2ccc(C)cc2)c(OC)c1`, the growth was 101% in the assay with HCT-15 colon; 101% with HT29 colon; 101% in the assay on SNB-19 CNS; 94.8% with U251 CNS; 98.8% in the assay on PC-3 prostate; 103% in the assay with SK-MEL-5 melanoma. Further, the growth with UACC-62 melanoma was 93%; with LOX IMVI melanoma, 109%; with SK-MEL-28 melanoma, 94.4%; with SK-MEL-2 melanoma, 92.7%; in the assay with EKVX NSCLC, 103%; with SN12C renal, 98.4%. Moreover, the growth in the assay on UO-31 renal is 82%; in the assay on TK-10 renal it was 107%; with ACHN renal, 101%; with CAKI-1 renal, 95.7%; with A498 renal it was 117%; in the assay on CCRF-CEM leukemia, 106%. Moreover, in the assay on MOLT-4 leukemia, the growth was 107%.
In the case of `O=C(NS(=O)(=O)c1ccccc1)n1cc(-c2ccncc2)c(-c2ccc(Cl)c(O)c2)n1`, the growth was 103% in the assay on HCT-15 colon; 100% in the assay with HT29 colon; 111% with SNB-19 CNS; 110% with U251 CNS; 93.4% with PC-3 prostate; 100% in the assay on SK-MEL-5 melanoma. Also, the growth with UACC-62 melanoma was 59%; in the assay on LOX IMVI melanoma, 79.9%; in the assay with SK-MEL-28 melanoma it was 63%; with SK-MEL-2 melanoma it was 64%; with EKVX NSCLC, 104%; in the assay on SN12C renal, 97.4%. The growth is 112% in the assay on UO-31 renal; 101% with TK-10 renal; 86.8% in the assay on ACHN renal; 99% in the assay on CAKI-1 renal; 106% with A498 renal; 89.8% in the assay on CCRF-CEM leukemia. Moreover, the growth in the assay on MOLT-4 leukemia was 82.7%.
Turning to `c1coc(CNc2ccnc(Nc3ccc(OCCN4CCCCC4)cc3)n2)c1`, the growth in the assay with HCT-15 colon is 89.6%; in the assay with HT29 colon, 57.6%; in the assay on SNB-19 CNS, 97.3%; with U251 CNS it was 85.8%; with PC-3 prostate, 82.9%; with SK-MEL-5 melanoma it was 80.3%. Further, the growth with UACC-62 melanoma was 93.6%; in the assay with LOX IMVI melanoma it was 82.6%; in the assay on SK-MEL-28 melanoma, 107%; with SK-MEL-2 melanoma, 104%; in the assay with EKVX NSCLC, 95.1%; in the assay with SN12C renal, 78%. Further, the growth with UO-31 renal was 71.2%; with TK-10 renal it was 107%; in the assay on ACHN renal it was 100%; in the assay on CAKI-1 renal it was 92.3%; in the assay on A498 renal, 59.8%; in the assay with CCRF-CEM leukemia, 81.4%. Also, the growth in the assay on MOLT-4 leukemia is 81.1%.
`CCCC(=O)Oc1ccc(/C(=C(\C)c2ccccc2)c2ccc(OCCN(CC)CC)cc2)cc1`: the growth in the assay on HCT-15 colon was 49.7%; in the assay with HT29 colon, 5.74% (active); with SNB-19 CNS, 85.7%; in the assay on U251 CNS it was 65.1%; in the assay with PC-3 prostate it was 60.7%; in the assay on SK-MEL-5 melanoma, 64.1%. The growth in the assay with UACC-62 melanoma was 80.4%; in the assay with LOX IMVI melanoma it was 79.8%; in the assay with SK-MEL-28 melanoma it was 68.3%; with SK-MEL-2 melanoma, 97.2%; with EKVX NSCLC, 99.3%; with SN12C renal it was 86.3%. The growth in the assay on UO-31 renal was 51.4%; in the assay on TK-10 renal it was 86%; in the assay on ACHN renal it was 90.7%; with CAKI-1 renal, 96.9%; in the assay with A498 renal it was 93.7%; with CCRF-CEM leukemia, 69.7%. In the assay on MOLT-4 leukemia, the growth was 53.7%.
In the case of `CCCCCCCC[C@@H](O)CC(=O)N[C@@H](CC(N)=O)C(=O)N[C@@H](CCC(N)=O)C(=O)N[C@@H](CC(=O)c1cc(C)cc(O)c1C(=O)c1c(O)cccc1O)CC(C)C`, the growth in the assay on HCT-15 colon was 45.6%; with HT29 colon, 2.56% (active); with SNB-19 CNS, 23.8%; in the assay with U251 CNS, 4.49% (active); in the assay on PC-3 prostate it was 10.8%; with SK-MEL-5 melanoma it was 16.1%. In addition, the growth in the assay with UACC-62 melanoma is 0.947% (active); in the assay with LOX IMVI melanoma, 12.5%; in the assay with SK-MEL-28 melanoma, 28.5%; in the assay with SK-MEL-2 melanoma, 51.9%; with EKVX NSCLC it was 61.1%; with SN12C renal it was 25.4%. The growth in the assay with UO-31 renal was 63.2%; in the assay with TK-10 renal, -6.12% (active); in the assay on ACHN renal, 31.9%; in the assay with CAKI-1 renal it was 40.6%; in the assay on A498 renal, -3.25% (active); with CCRF-CEM leukemia, 11.6%. Besides, in the assay on MOLT-4 leukemia, the growth was 14%.
As for `O=C1/C(=C/c2ccc([N+](=O)[O-])cc2)CN(C(=O)CCN2CCC(=NO)CC2)C/C1=C\c1ccc([N+](=O)[O-])cc1`, the growth in the assay on HCT-15 colon was -68.4% (active); in the assay on HT29 colon, -49.7% (active); in the assay on SNB-19 CNS it was -41.6% (active); in the assay on U251 CNS it was -56.8% (active); in the assay on PC-3 prostate it was -34.6% (active); in the assay with SK-MEL-5 melanoma it was -50.5% (active). Besides, the growth is -52.2% (active) with UACC-62 melanoma; -83.3% (active) in the assay on LOX IMVI melanoma; -30.6% (active) in the assay with SK-MEL-28 melanoma; 2.76% (active) with SK-MEL-2 melanoma; -31.9% (active) in the assay on EKVX NSCLC; -17.6% (active) in the assay on SN12C renal. For the same compound, the growth was -94.9% (active) in the assay on UO-31 renal; 8.77% (active) in the assay on TK-10 renal; -59.2% (active) in the assay on ACHN renal; -46.3% (active) in the assay with CAKI-1 renal; -3.11% (active) with A498 renal; -13.3% (active) in the assay with CCRF-CEM leukemia. The growth with MOLT-4 leukemia is -7.02% (active).
`CC(=O)Nc1ccc(/C=C/C(=O)c2ccccc2)cc1`: the growth is 91.9% in the assay with HCT-15 colon; 83.8% with HT29 colon; 77.7% in the assay with SNB-19 CNS; 74.7% in the assay on U251 CNS; 66.8% in the assay on PC-3 prostate; 100% with SK-MEL-5 melanoma. Besides, the growth in the assay with UACC-62 melanoma is 96.6%; in the assay with LOX IMVI melanoma it was 93%; in the assay with SK-MEL-28 melanoma, 103%; in the assay with SK-MEL-2 melanoma it was 107%; with EKVX NSCLC, 112%; with SN12C renal, 87.5%. The growth is 71.3% with UO-31 renal; 110% in the assay with TK-10 renal; 95.3% with ACHN renal; 104% in the assay with CAKI-1 renal; 73.4% with A498 renal; 31% in the assay on CCRF-CEM leukemia. For the same compound, in the assay with MOLT-4 leukemia, the growth is 75.5%.
Consider `CC(C)C1=CC2=C(C=O)C[C@@H]3[C@](C)(CCC[C@@]3(C)C(=O)OCC#CCN3CCCC3)[C@H]2CC1`, for which the growth in the assay on HCT-15 colon was 60.9%; in the assay with HT29 colon, 18.5%; with SNB-19 CNS it was 85.2%; with U251 CNS, 56.1%; in the assay on PC-3 prostate it was 54.9%; in the assay with SK-MEL-5 melanoma, 65.1%. For the same compound, the growth was 77.4% in the assay with UACC-62 melanoma; 91.9% in the assay with LOX IMVI melanoma; 96.8% in the assay on SK-MEL-28 melanoma; 94% in the assay on SK-MEL-2 melanoma; 98.2% with EKVX NSCLC; 83.7% in the assay with SN12C renal. In addition, the growth with UO-31 renal is 61.6%; in the assay on TK-10 renal, 93.6%; in the assay on ACHN renal, 97.3%; in the assay on CAKI-1 renal, 105%; in the assay on A498 renal, 88.6%; with CCRF-CEM leukemia, 63.9%. Also, the growth in the assay with MOLT-4 leukemia was 66.9%.
